# Several values for one entry are separate records, joined by “and”; a condition that tells them apart may be missing. Equal entries are not always repeated. Inconclusive results are not listed. Activity calls are given as the source filed them. Rule for the calls: active = hit-call score of the fitted dose curve at least 0.9, where 1 is the maximum; inconclusive = response in the unintended direction; inactive = score below 0.9.
# Target: Peroxisome proliferator-activated receptor gamma (Homo sapiens) (UniProt P37231)
# Sequence (P37231 whole entry, looked up): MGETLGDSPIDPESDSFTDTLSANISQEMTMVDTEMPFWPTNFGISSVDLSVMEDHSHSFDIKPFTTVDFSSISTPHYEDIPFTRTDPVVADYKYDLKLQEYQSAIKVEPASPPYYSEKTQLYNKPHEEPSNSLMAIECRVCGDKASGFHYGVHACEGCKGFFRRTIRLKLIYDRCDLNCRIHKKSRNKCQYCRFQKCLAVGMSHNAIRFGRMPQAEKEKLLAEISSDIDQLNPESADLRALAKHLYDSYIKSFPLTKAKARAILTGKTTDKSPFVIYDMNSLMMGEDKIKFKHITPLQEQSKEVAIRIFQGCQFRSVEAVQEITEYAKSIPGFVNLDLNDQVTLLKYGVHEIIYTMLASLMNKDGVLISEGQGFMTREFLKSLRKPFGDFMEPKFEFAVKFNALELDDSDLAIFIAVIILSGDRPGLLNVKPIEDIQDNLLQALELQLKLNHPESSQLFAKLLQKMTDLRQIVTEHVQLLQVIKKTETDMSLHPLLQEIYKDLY
# Test: ATG_PPARg_TRANS: Attagene TRANS-FACTORIAL HepG2 Assay for human Peroxisome Proliferator-activated Receptor-gamma (PPARg) (AID 2283007)
# Experimental: ATG_TRANS is a cell-based, multiplexed-readout assay that uses HepG2, a human liver cell line, with measurements taken at 24 hours after chemical dosing in a 24-well plate.ATG_PPARg_TRANS is one of 30 assay component(s) measured or calculated from the ATG_TRANS assay. It is designed to make measurements of mRNA induction, a form of inducible reporter, as detected with fluorescence intensity signals by Reverse transcription polymerase chain reaction (RT-PCR) and Capillary electrophoresis technology.Data from the assay component ATG_PPARg_TRANS was analyzed into 1 assay endpoint. This assay endpoint, ATG_PPARg_TRANS, was analyzed in the positive analysis fitting direction relative to DMSO as the negative control and baseline of activity. Using a type of inducible reporter, measures of mRNA for gain-of-signal activity can be used to understand the reporter gene at the transcription factor-level as they relate to the gene PPARG. Furthermore, this assay endpoint can be referred to as a primary readout, because this assay has produced multiple assay endpoints where this one serves a reporter gene function. To generalize the intended target to other relatable targets, this assay endpoint is annotated to the nuclear receptor intended target family, where the subfamily is non-steroidal.
# Human liver HepG2 cells are transiently transfected with multiple reporter transcription units (MRTUs) in 6-well plates using FuGene 6 reagent (Roche; 3 ml FuGene/1 mg DNA). The MRTU constructs are regulated by a cis-regulating element (promoter). […] A major difference between the CIS and TRANS system is that in CIS activities of endogenous TFs are measured, whereas the TRANS assay evaluates changes in activities of exogenous, chimeric NR-Gal4 proteins. […] At the end of 24 hour incubation, total RNA was isolated using TriZol reagent (Invitrogen). The isolated RNA is then reverse-transcribed using oligo(dT) primer and Mo-MLV reverse transcriptase (Invitrogen) with DNAse I (Ambion) treatment for 30 min. The one-tenth of the produced cDNA was amplified by PCR using Taq DNA polymerase (Invitrogen) and two reporter sequence-specific primers. The PCR products were fluorescently labeled by primer extension with 6-arboxyfluorescein (6-FAM) 5'-labeled reporter sequence-specific primer (2 min at 95 C, 20 s at 68 C and 10 min at 72 C) and these products were digested with 5U of HpaI (New England Biolabs) for 2h at 37 C. The fragments were purified using Qiaquick PCR columns (Qiagen), analyzed on an ABI 3130xL genetic analyzer (Applied Biosystems) with peak positions identified by using a set of X-rhodamine (ROX)-labeled MapMarker1000 molecular weight standards (BioVentures). The raw capillary electrophoresis data was processed using Attagraph software (Attagene).
SMILES,outcome,AC50
O=C(Oc1ccc(Br)cc1)N1CCN2CCC1CC2,inactive,
CCCCCCCCCCCCCN1CC(C)OC(C)C1 (stereo not given),inactive,
Nc1ccc(N=Nc2ccccc2)cc1,,100 µM (active)
Cc1cccc(N)c1N,inactive,
CC(C)(OOC(C)(C)c1ccccc1)c1ccccc1,inactive,
CCCCCCCCn1sccc1=O,,9.45 µM (active)
CCCCCCCCOC(=O)c1ccc(C(=O)OCCCCCCCC)c(C(=O)OCCCCCCCC)c1,inactive,
O=C1CCCO1,inactive,
COP(=S)(OC)SCN1C(=O)c2ccccc2C1=O,inactive,
CNC(=O)Oc1cccc2c1OC(C)(C)C2,inactive,
CS(=O)(=O)NC(=O)c1cc(Oc2ccc(C(F)(F)F)cc2Cl)ccc1[N+](=O)[O-],,30.3 µM (active)
C1=Cc2cccc3cccc1c23,inactive,
N#CC(Br)Br,inactive,
CCCCCOC(=O)c1ccccc1C(=O)OCCCCC,,49.7 µM (active)
O=[N+]([O-])c1ccc(Oc2ccc(Cl)cc2Cl)cc1,,14.3 µM (active)
Cc1cc(N=Nc2ccccc2C)ccc1N,,18.3 µM (active)
COC(=O)Nc1nc2ccccc2[nH]1,inactive,
[Cl-].[Cl-].[Hg+2],inactive,
C=CCc1ccc2c(c1)OCO2,inactive,
O=[N+]([O-])C(Br)(CO)CO,inactive,

SMILES,outcome,AC50
COc1cc(C=O)cc2c1[C@H](COC(N)=O)[C@]1(OC(C)=O)ON2C[C@H]2[C@@H]1N2C(C)=O,inactive,
CN(C)C(=O)Nc1ccc(Cl)cc1,inactive,
Nc1ccc(Cl)cc1N,inactive,
CCOC(=O)[C@]1(c2ccccc2)Oc2ccccc2[C@@H]1N,inactive,
c1ccc2c(c1)-c1cccc3cccc-2c13,inactive,
CC(C)COC(=O)c1ccccc1C(=O)OCC(C)C,,44.6 µM (active)
Nc1cc(Cl)cc(C(=O)O)c1Cl,inactive,
CCNS(=O)(=O)C(F)(F)C(F)(F)C(F)(F)C(F)(F)C(F)(F)C(F)(F)C(F)(F)C(F)(F)F,,96.5 µM (active) and 120 µM (active) and 51.2 µM (active)
Nc1ccc(Oc2ccc(N)cc2)cc1,inactive,
Clc1ccc(C(c2ccc(Cl)cc2)C(Cl)(Cl)Cl)cc1,inactive,
Clc1ccccc1Cl,inactive,
c1ccc(C2CO2)cc1 (stereo not given),inactive,
CC(C)(C)C(O)(CCc1ccc(Cl)cc1)Cn1cncn1 (stereo not given),inactive,
Clc1ccc(C(c2ccc(Cl)cc2)C(Cl)Cl)cc1,inactive,
O=P(OCCCl)(OCCCl)OCCCl,inactive,
CN(C)c1ccc(C(=O)c2ccc(N(C)C)cc2)cc1,,6.44 µM (active)
C[C@]12C=CC3=C4CCC(=O)C=C4CC[C@H]3[C@@H]1CC[C@@H]2O,inactive,
Nc1ccc(Cc2ccc(N)cc2)cc1,inactive,
CO[C@@H]1[C@H](OC(=O)NC(=O)CCl)CC[C@]2(CO2)[C@H]1[C@@]1(C)O[C@@H]1CC=C(C)C,inactive,
ClCCOCCCl,inactive,

# Reference: PubChem BioAssay (EPA / NIEHS)
